Source: PubChem BioAssay (several laboratories)
Mot1-301 SUMO = yeast Mot1-301 growth rescue at high temperature, primary screen, SUMOylation pathway inhibitor project, S. cerevisiae, ATP luminescence, 38.5C. S. cerevisiae Mot1-301 growth rescue; percent above DMSO median, 100 means doubled. growth rescue, % at 18.8 µM. actives 1% (n = 320,000);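 active means every valid replicate shows activation above 250% relative to neutral control wells; inactive means the rest, any valid replicate at or below 250%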;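 further: OY570 slx delta 5 strain wells were the positive control but not used for scaling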
MsrA inhibitor = bovine MsrA enzyme inhibitors, primary screen, biochemical, absorbance, HTS. Methionine sulfoxide reductase A (Bos taurus). purified bovine MsrA, absorbance read-out. inhibition, % at 15.5 µM. actives 0.75% (n = 360,000); in the data active means inhibition above about 4.5%;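 further: 0% = vehicle wells with enzyme and 100% = reference inhibitor wells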
PKA-R1A act = activators of PKA-R1A holoenzyme, primary screen, biochemical, fluorescence polarization, Cy5-IP20, bovine R1A, mouse PKAc | actives 0.083% (n = 340,000) | AID 504707, 2011 | PKA-R1A dissociation; scaled: DMSO 0%, 113 µM cGMP 100% | activation, % at 11.4 µM;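 active means percent activation above the mean of all tested compounds plus 3 SD, cut at about 19% in these data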;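 further: higher means more PKAc released from R1A so a rise in polarization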
PKA-R2B act = activators of PKA-R2B holoenzyme, primary screen, biochemical, fluorescence polarization, Cy5-IP20, human; PKA-R2B holoenzyme dissociation; R2B truncated from residue 108, S112A mutant; 0% DMSO only, 100% 113 µM cGMP; activation, % at 11.4 µM; actives 0.079% (n = 340,000);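 active means activation above a cutoff set at the mean over all compounds plus 3 SD, cut at about 18% in these data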;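 further: higher means more holoenzyme dissociation and a rise in polarization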
Target sequence (P31323 whole entry, looked up, other chains not shown, the tested form may be a part): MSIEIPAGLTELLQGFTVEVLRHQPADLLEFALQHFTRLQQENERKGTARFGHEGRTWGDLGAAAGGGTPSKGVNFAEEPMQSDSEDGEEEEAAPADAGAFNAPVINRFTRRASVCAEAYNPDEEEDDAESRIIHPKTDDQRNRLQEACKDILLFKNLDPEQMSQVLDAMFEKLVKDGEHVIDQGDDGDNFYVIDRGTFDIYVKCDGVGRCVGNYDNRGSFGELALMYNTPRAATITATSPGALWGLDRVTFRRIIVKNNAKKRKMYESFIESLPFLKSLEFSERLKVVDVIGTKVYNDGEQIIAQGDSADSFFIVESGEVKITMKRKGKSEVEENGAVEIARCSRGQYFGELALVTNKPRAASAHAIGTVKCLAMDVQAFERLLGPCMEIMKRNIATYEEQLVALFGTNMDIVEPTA
bovine MsrA act = bovine MsrA enzyme activators, primary screen, biochemical, absorbance, HTS. purified bovine MsrA, absorbance read-out. actives 0.3% (n = 360,000). activation, % at 10.6 µM. Methionine sulfoxide reductase A (Bos taurus); in the data active means activation above about 7.5%;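 further: 0% = vehicle and 100% = reference activator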
Mot1 SUMO dose = growth restoration of Mot1-301 yeast on galactose, dose response, SUMO pathway inhibitor project, whole organism, S. cerevisiae, ATP luminescence, cherry-picked samples | growth activity, percent, % at 42 µM | shares compounds with Mot1-301 SUMO | S. cerevisiae Mot1-301 galactose growth, 24 h; -100 = growth of slx-deleted rescue strain | 2,300 tested, under 10 active;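 active means Signal drops as the depositor expects, and the fitted half-maximal dose is no more than ten times the top valid tested dose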;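 further: more negative values mean stronger growth rescue toward the control strain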
* marks the source's active call; other numbers are inactive results; / = not tested or not shown; + = active, no number; ! = a repeat was not active. Only some compounds are listed: those with a hit (about 2% of all), similar ones and a draw of the others.

SMILES | Mot1-301 SUMO | MsrA inhibitor | PKA-R1A act | PKA-R2B act | bovine MsrA act | Mot1 SUMO dose
CCOC(=O)c1ccc(NC(=O)c2c(NC(=O)CCC(=O)O)sc3c2CCCCC3)cc1 | 631* | 0 | / | / | -3 | 0
COc1cc2c(cc1OC)-c1cc(Nc3ccc(C)cc3)nc(=O)n1CC2 | 51 | 4 | 3 | -6 | -1 | /
CCOc1ccccc1CNC(=O)C1CCC(=O)N1C(C)C (stereo unspecified) | -17 | 1 | 2 | -1 | -4 | /
COc1ccc(NC(=O)CN(c2ccc(C(C)C)cc2)S(=O)(=O)c2c(C)noc2C)cc1OC | 367* | 0 | -1 | -5 | -7 | 0
COc1ccc(N2C(=O)CSC23CCCCC3)cc1 | + | -1 | 0 | -4 | -1 | 1
COC(=O)c1cc2c(s1)-c1ccc(OC)cc1CC2 | 477* | -1 | -5 | 4 | -3 | -1
Cc1ccc2nc(N/N=C/c3ccccc3F)nc(-c3ccccc3)c2c1 | 473* | 3 | -8 | -1 | 2 | 0
Fc1cccc(Nc2ncnc3sccc23)c1 | 655* | -2 | 4 | -3 | -5 | 0
CCCC(=O)OC[C@H]1CN(C2CCCC2)S(=O)(=O)c2c(Oc3ccc(C(C)(C)C)cc3)cccc2O1 | / | 0 | / | / | / | /
Cc1ccc(S(=O)(=O)NCCS(=O)(=O)N2CCN(c3ccc(F)cc3)CC2)cc1 | 543* | -1 | 0 | -6 | -9 | 2
COCc1cc(N2CCNC[C@H]2C)ccc1N1CCN(Cc2ccccc2)[C@@H](C)C1 | / | 0 | / | / | / | /
O=C(CSCC(=O)OCC(=O)N1CCN(C(=O)c2ccco2)CC1)Nc1ccc(Cl)cc1 | / | -1 | -2 | -9 | -7 | /
CC(C)[C@H](NC(=O)CC1CCCC1)C(=O)N1CCC[C@H]1C(=O)NCCc1ccccc1Cl | / | -1 | / | / | / | /
COc1ccc(S(=O)(=O)NC(C)C(=O)NCc2ccccn2)cc1Cl (stereo unspecified) | 386* | -1 | 3 | -5 | -1 | 0
Cc1ccc(SCCNC(=O)c2ccccc2)cc1 | -6 | -1 | 17 | 8 | -2 | /
C[C@@H]1CN([C@H](C)CO)S(=O)(=O)c2ccc(Br)cc2O[C@H]1CN(C)CC1CCOCC1 | / | 0 | / | / | / | /
CCOC(=O)N1CCN(S(=O)(=O)c2ccc(C)c(C)c2)CC1 | 388* | 0 | -4 | 2 | -4 | 0
COc1ccc(CNC(=O)C2(CC(=O)NC(C)(C)C)CCCC2)cc1 | -2 | 1 | -2 | -4 | -1 | /
COc1cccc(-c2cc(C(F)(F)F)n3ncc(C(=O)O)c3n2)c1 | 2 | 1 | -3 | 7 | -2 | /
O=S(=O)(c1ccc(C2CCCCC2)cc1)N1CCCC1 | 621* | -1 | 2 | 0 | -1 | 0
CCCCCCCCCCOC(=O)Cn1c(COc2ccccc2)[n+](C)c2ccccc21 | 150 | -1 | -8 | 3 | 6 | /
CCC1CCCCN1C(=O)CSc1nnc(CNC(=O)c2cc(OC)c(OC)c(OC)c2)o1 (stereo unspecified) | 50 | -1 | 2 | -5 | -4 | /
COc1ccccc1N1CCN(C(=O)c2sc3ncnc(N4CCN(c5ccccn5)CC4)c3c2C)CC1 | 442* | / | -5 | 4 | -1 | 0
CCOC(=O)c1sc(=S)n(-c2ccccc2Cl)c1SC | -17 | 1 | -15 | -1 | -7 | /
CCNc1ccccc1 | / | 1 | / | / | / | /
SMILES | Mot1-301 SUMO | MsrA inhibitor | PKA-R1A act | PKA-R2B act | bovine MsrA act | Mot1 SUMO dose
CCN1CCN(CC(O)COc2ccc(Cl)cc2)CC1 (stereo unspecified) | 9 | 0 | -9 | 1 | -4 | /
COC(=O)C1=C(C)N(Cc2cccc(C(F)(F)F)c2)C(=NCc2ccc3c(c2)OCO3)NC1CCc1ccccc1 (stereo unspecified) | / | 1 | / | / | / | /
O=C(c1cn(-c2ccccc2)nc1-c1ccccc1)N1CCN(c2ccccn2)CC1 | -28 | -1 | 2 | -6 | -7 | /
CCOc1ccc(N(C(C)C(=O)NC(C)CC)S(C)(=O)=O)cc1 (stereo unspecified) | 397* | -1 | -12 | -9 | -3 | 0
COc1ccc(C(=O)c2sc3nc(-c4ccccc4)ccc3c2N)cc1 | 54 | / | 4 | -2 | -1 | /
CC(=O)C1=C(C)N(Cc2ccc(Cl)cc2)C(=S)NC1c1ccccc1 (stereo unspecified) | / | 1 | / | / | / | /
CCc1ccc(N2C(=O)CC(N3CCC(C(=O)OC)CC3)C2=O)cc1 (stereo unspecified) | 491* | 3 | -1 | -10 | -3 | -1
COc1ccc2c(c1)OC[C@H]1[C@H]2N2C(=O)c3cc(Br)ccc3NC(=O)[C@@]2(C)[C@H]1c1ccccc1 | 468* | / | -15 | -3 | -6 | 0
COC(=O)C1=C(C)NC(C)=C(C(=O)OC)C(N2C(=O)CCC2=O)C1 (stereo unspecified) | / | 1 | / | / | / | /
CCC(Cc1ccccc1)NC(=O)C1CCN(c2nn3c(=O)cc(C)nc3s2)CC1 (stereo unspecified) | 408* | 0 | -8 | -1 | -2 | 0
O=[N+]([O-])c1ccc(SN2CCCCC2)c([N+](=O)[O-])c1 | / | 0 | / | / | / | /
COc1ccccc1CC(=O)N1CCOCC1 | 878* | 0 | -2 | -1 | -1 | 0
CCC1CCCCN1C(=O)CSc1nnc(CNC(=O)c2ccco2)o1 (stereo unspecified) | 361* | 0 | -4 | 6 | -1 | 0
CCNC(=O)NC1c2ccccc2CSc2ccccc21 (stereo unspecified) | 614* | -1 | 9 | -1 | 0 | 0
O=C(c1ccccc1F)N1CCN=C1SCc1cccnc1 | 569* | 1 | 2 | 3 | -3 | 1
O=S(=O)(c1ccc(S(=O)(=O)N2CCCC2)cc1)N1CCCCC1 | 683* | / | / | / | / | 0
O=C(O)c1cccc(NS(=O)(=O)c2ccc(C3CCCCC3)cc2)c1 | 11 | / | -14 | 0 | -3 | /
Cc1onc(-c2ccccc2)c1C(=O)N/N=C/C=C/c1ccccc1 | 382* | 3 | / | / | -3 | 2
CCOc1ccccc1C(=O)N1CCN=C1SCc1cccnc1 | 891 | 0 | 4 | -2 | -3 | /
COc1cc2c(=O)n(CCC(=O)NCC3CCCO3)c(=O)n(CC(=O)Nc3ccc(C)c(C)c3)c2cc1OC (stereo unspecified) | 11 | 1 | 2 | -2 | -1 | /
CC12CN3CC(C)(CN(C1)C3c1ccc3c(c1)OCO3)C2O (stereo unspecified) | + | 1 | 8 | -2 | 2 | /
